Screening data as filed in PubChem BioAssay.
Only some compounds are listed: those with a hit (about 6.7% of all), similar ones and a draw of the others.
C diff growth – inhibitors of Clostridium difficile growth | AID 1259249 | 0.25% of 86,000 active | growth activity, negative = inhibition, % at 16 µg/mL (by protocol) | Clostridium difficile clinical isolate growth, OD600, 24 h; active compounds read low;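 active means mean growth activity at or below -80% and every replicate also at or below -80%; inconclusive means mean at or below -80% but some replicate above -80%; inactive means mean growth activity above -80%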
Pf Dd2 inh – P. falciparum Dd2 growth inhibition. SYBR Green, 72 h; active compounds read low. activity change, % at 10 µM. 2.3% of 94,000 active. AID 1159554; in the data active means activity change below about -80%; inconclusive means no clear call, values can overlap the other calls
T cruzi growth-1 – blocks T. cruzi growth in NIH3T3 culture; T. cruzi beta-gal in NIH3T3, GalScreen luminescence, 90 h; inhibition, % at 8.34 µM; 5.9% of 77,000 active;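 active means mean inhibition above about 93%, with at least 55% of replicates each passing it, limit read from the data, passing the limit was not always enough; inconclusive means only one of those two conditions holds; inactive means neither condition holds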
T cruzi growth-2 – inhibitors of T. cruzi proliferation; shares compounds with T cruzi growth-1; T. cruzi beta-gal in NIH3T3, GalScreen luminescence, 90 h; inhibition, % at 8.35 µM; 72% of 5,600 active; AID 651739;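 active means mean replicate inhibition above about 95% and at least 55% of replicates individually reaching it, limit read from the data; inconclusive means only one of the two criteria is met; inactive means neither criterion is met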
T cruzi growth-3 – blocks T. cruzi growth in NIH3T3 host cells; shares compounds with T cruzi growth-1; T. cruzi beta-gal in NIH3T3, GalScreen luminescence, 90 h; inhibition, % at 2.09 µM; 21% of 5,600 active; AID 651740;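 active means mean inhibition above about 95%, with at least 55% of replicates also reaching it, limit read from the data; inconclusive means meets just one of the two conditions; inactive means meets neither condition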
3T3 cytotox – NIH/3T3 (mouse) viability loss. shares compounds with T cruzi growth-1. NIH/3T3 viability, CellTiter-Glo ATP luminescence, 90 h. cytotoxicity (signal decrease), % at 8.35 µM. 14% of 5,600 active. AID 651742;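 active means mean signal decrease across replicates above about 35% based on untreated-well scatter, with enough replicates individually passing, limit read from the data; inconclusive means no rule stated though some were filed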
NIH3T3 tox 2 – cytotoxicity in mouse NIH/3T3 fibroblasts. inhibition, % at 24.9 µM. 56% of 5,600 active. NIH/3T3 viability, CellTiter-Glo ATP luminescence, 90 h. shares compounds with T cruzi growth-1;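 active means mean loss of cell viability signal at or above a set limit, and enough replicates individually reaching it; inconclusive means meets only the mean limit or only the replicate share; inactive means meets neither condition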
A number is an active result; n = inactive; u = inconclusive; x = not tested or not shown; ! = repeats disagree.

SMILES | C diff growth | Pf Dd2 inh | T cruzi growth-1 | others
C[C@@H]1CCCCO[C@@H](CN(C)S(=O)(=O)c2cccs2)[C@H](C)CN([C@H](C)CO)C(=O)c2cc(NS(=O)(=O)c3ccccc3)ccc2O1 | x | n | x
CC(C)NC(=O)Nc1ccc2c(c1)C(=O)N([C@@H](C)CO)C[C@@H](C)[C@H](CN(C)Cc1ccccc1)OCCCC[C@H](C)O2 | n | n | 102! | T cruzi growth-2=n;T cruzi growth-3=n;3T3 cytotox=n;NIH3T3 tox 2=n
C[C@H]1CCCCO[C@H](CN(C)S(=O)(=O)c2ccc(Cl)cc2)[C@@H](C)CN([C@@H](C)CO)C(=O)c2cc(NS(=O)(=O)c3ccc(Cl)cc3)ccc2O1 | n | n | n
C[C@@H]1CN([C@H](C)CO)C(=O)c2c(c3ccccc3n2C)-c2ccccc2CO[C@@H]1CN(C)C(=O)Nc1cccc(F)c1 | x | n | n
CCNC(=O)C[C@@H]1CC[C@H]2[C@@H](COc3ccc(NC(=O)Cc4ccccc4)cc3C(=O)N2C)O1 | n | n | 105 | T cruzi growth-2=104;T cruzi growth-3=n;3T3 cytotox=n;NIH3T3 tox 2=n
C[C@@H]1CCCCO[C@@H](CN(C)Cc2ccc(C(F)(F)F)cc2)[C@H](C)CN([C@H](C)CO)C(=O)c2cc(NC(=O)Nc3ccc(C(F)(F)F)cc3)ccc2O1 | n | n | n
C[C@@H]1CCCCO[C@H](CN(C)C(=O)NC2CCCCC2)[C@@H](C)CN([C@H](C)CO)C(=O)c2cc(NS(=O)(=O)c3ccccc3)ccc2O1 | n | n | n
O=C(C[C@@H]1C=C[C@@H](NC(=O)Cc2ccccn2)[C@H](CO)O1)NCCCN1CCOCC1 | x | n | n
C[C@@H]1CCCCO[C@H](CN(C)C(=O)Nc2ccc(F)cc2)[C@@H](C)CN([C@@H](C)CO)C(=O)c2cc(NC(=O)Nc3ccc(C(F)(F)F)cc3)ccc2O1 | n | u | n
COc1ccc(S(=O)(=O)N(C)C[C@@H]2Oc3ccc(NS(=O)(=O)c4cccs4)cc3C(=O)N([C@@H](C)CO)C[C@@H]2C)cc1 | n | n | n
COc1ccccc1CNC(=O)C[C@H]1C[C@H]2c3cc(N(C)C)ccc3O[C@H]2[C@@H](CO)O1 | n | n | n
O=C(Cc1ccccc1)N[C@@H]1CC[C@H](CC(=O)N2CCOCC2)O[C@H]1CO | x | n | n
CCCC#Cc1ccc([C@H]2[C@H](CO)N3CCCCN(Cc4cncnc4)C[C@@H]23)cc1 | n | n | n
O=C(C[C@@H]1C[C@H]2c3cc(NC(=O)Nc4ccccc4F)ccc3O[C@H]2[C@H](CO)O1)NC1CCCCC1 | n | n | n
CC(=O)N1CCCCN2[C@H](CO)[C@H](c3ccc(-c4cccc(C)c4)cc3)[C@@H]2C1 | n | n | n
O=C(C1CCOCC1)N1CC[C@H]2[C@H](CO)Nc3ccc(-c4ccc(F)cc4)cc3[C@H]21 | n | n | 101 | T cruzi growth-2=104;T cruzi growth-3=n;3T3 cytotox=n;NIH3T3 tox 2=n
COCC(=O)N1CCCCN2[C@@H](CO)[C@@H](c3ccc(-c4ccc(F)cc4)cc3)[C@@H]2C1 | n | n | n
COc1ccc(C#Cc2ccc([C@@H]3[C@@H](CO)N4CCCCN(S(=O)(=O)c5ccccc5)C[C@H]34)cc2)cc1 | n | n | n
CCCNC(=O)[C@@H]1[C@@H](CO)[C@@H]2Cn3c(cccc3=O)[C@H]1N2CCC(F)(F)F | n | x | 94 | T cruzi growth-2=u;T cruzi growth-3=n;3T3 cytotox=n;NIH3T3 tox 2=n
CC=Cc1ccc2n(c1=O)C[C@@H]1[C@@H](CO)[C@H](C(=O)NCC3CC3)N(CCC(F)(F)F)[C@H]21 (mixture of isomers) | n | n | 111.4 | T cruzi growth-2=n;T cruzi growth-3=n;3T3 cytotox=n;NIH3T3 tox 2=n
CCC(=O)N1C[C@@H](C)[C@H](OC)CN(C)C(=O)c2cc(NC(=O)c3ccc(F)cc3)ccc2OC[C@H]1C | x | n | n
CC(C)CC#Cc1ccc2c(c1)O[C@H](CN(C)S(=O)(=O)c1cccc(F)c1)[C@@H](C)CN([C@H](C)CO)S2(=O)=O | n | n | 119 | T cruzi growth-2=101;T cruzi growth-3=107;3T3 cytotox=n;NIH3T3 tox 2=61
COc1ccc(NC(=O)N(C)C[C@@H]2Oc3ccc(NS(=O)(=O)c4ccc(F)cc4)cc3CC(=O)N([C@H](C)CO)C[C@H]2C)cc1 | n | n | n
CCCC#Cc1cnc2c(c1)C(=O)N([C@@H](C)CO)C[C@H](C)[C@H](CN(C)C(=O)Cc1cccnc1)O2 | n | n | n
C[C@H]1CN([C@@H](C)CO)C(=O)c2c(c3ccccc3n2C)-c2ccccc2CO[C@H]1CN(C)C(=O)Nc1ccccc1 | x | n | n
O=C(C[C@@H]1C=C[C@H](NC(=O)C2CCC2)[C@@H](CO)O1)Nc1nccs1 | n | n | x
